USP28 block: human USP28 deubiquitinase inhibition. Q96RU2. purified USP28, Ub-rhodamine cleavage fluorescence, 30 min. inhibition, % at 25 µM. 47,000 tested, 3% active. AID 1645857
USP17 block: human USP17-like deubiquitinase inhibition. inhibition, % at 50 µM. AID 1645855. 47,000 tested, 6.5% active. purified USP17, Ub-rhodamine cleavage fluorescence, 3 h. A8MUK1
USP8 block: blocks human USP8 ubiquitin-rhodamine cleavage; purified USP8, Ub-rhodamine cleavage fluorescence, 30 min; inhibition, % at 20 µM; P40818; 47,000 tested, 4.2% active
Target sequence (P40818 whole entry, looked up): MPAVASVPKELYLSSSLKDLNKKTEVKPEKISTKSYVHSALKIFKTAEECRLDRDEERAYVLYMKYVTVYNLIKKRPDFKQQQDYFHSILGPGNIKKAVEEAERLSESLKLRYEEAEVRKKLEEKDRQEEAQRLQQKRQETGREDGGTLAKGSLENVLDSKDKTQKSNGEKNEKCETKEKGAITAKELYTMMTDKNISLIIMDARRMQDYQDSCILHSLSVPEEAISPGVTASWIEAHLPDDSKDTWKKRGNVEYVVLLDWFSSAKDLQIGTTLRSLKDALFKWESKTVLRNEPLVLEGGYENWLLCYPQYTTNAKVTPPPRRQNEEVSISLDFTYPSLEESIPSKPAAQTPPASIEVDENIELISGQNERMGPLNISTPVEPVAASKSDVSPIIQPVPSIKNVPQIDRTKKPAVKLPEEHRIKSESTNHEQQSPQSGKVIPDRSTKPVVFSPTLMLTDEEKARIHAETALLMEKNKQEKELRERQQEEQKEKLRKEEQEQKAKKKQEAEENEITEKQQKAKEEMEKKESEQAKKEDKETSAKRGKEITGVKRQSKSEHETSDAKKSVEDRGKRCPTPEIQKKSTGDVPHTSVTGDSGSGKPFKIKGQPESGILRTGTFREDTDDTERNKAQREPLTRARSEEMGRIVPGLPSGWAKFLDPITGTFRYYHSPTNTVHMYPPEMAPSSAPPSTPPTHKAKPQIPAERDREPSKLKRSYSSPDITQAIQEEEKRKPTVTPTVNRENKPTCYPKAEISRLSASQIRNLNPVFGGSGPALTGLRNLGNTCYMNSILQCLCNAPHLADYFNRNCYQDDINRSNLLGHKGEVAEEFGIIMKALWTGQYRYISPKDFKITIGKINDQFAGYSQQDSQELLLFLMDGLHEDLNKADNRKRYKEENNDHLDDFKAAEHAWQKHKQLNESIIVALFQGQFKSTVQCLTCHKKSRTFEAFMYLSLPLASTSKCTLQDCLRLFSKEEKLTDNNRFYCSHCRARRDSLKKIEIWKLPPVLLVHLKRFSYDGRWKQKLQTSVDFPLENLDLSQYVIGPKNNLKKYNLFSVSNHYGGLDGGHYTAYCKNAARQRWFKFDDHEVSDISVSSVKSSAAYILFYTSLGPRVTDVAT
USP30 inh: blocks human USP30 ubiquitin-rhodamine cleavage. purified USP30, Ub-rhodamine cleavage fluorescence. inhibition, % at 25 µM. 47,000 tested, 5.3% active
* = called active by the depositor. Only some compounds are listed: those with a hit (about 14% of all), similar ones and a draw of the others. Cut-off read from the data, not from the text of the source: active = inhibition above about 30%; inactive = the rest.

`COc1ccc(NC(=O)CSc2nc(C)nc3c2oc2ccccc23)c(OC)c1` gave USP28 block -1, USP17 block 1, USP8 block 0 and USP30 inh -7.
Cn1cccc1CN1CCC2(CC1)CN(Cc1ccccn1)C(=O)CO2 was read as USP28 block -32, USP17 block -17, USP8 block -28 and USP30 inh -141.
For Cc1ccc(C(=O)NCc2ccc3c(c2)OCO3)cc1S(=O)(=O)N1CCCC1 the results were USP28 block 0, USP17 block -18, USP8 block -5 and USP30 inh -2.
Cc1cccc(CN2CCN(CC(=O)NCc3ccc4c(c3)OCO4)C2=O)c1 was read as USP28 block 1, USP17 block 2, USP8 block 1 and USP30 inh 11.
For COc1cc(OC)cc(-c2noc(Cn3c(=O)[nH]c4cc5c(cc4c3=O)OCO5)n2)c1 the results were USP28 block -6, USP8 block 82* and USP30 inh -35.
`O=C(Nc1cccc(F)c1)c1ccc(N2CCCCS2(=O)=O)cc1Cl` gave USP28 block 33*, USP17 block 22, USP8 block 23 and USP30 inh 0.
`CN1C(=O)Cc2cc(S(=O)(=O)N3CCC(c4ccncc4)CC3)ccc21` gave USP28 block -12, USP17 block 39*, USP8 block 16 and USP30 inh 22.
`Cc1sc(NC(=O)Cn2nnc3ccccc32)nc1-c1ccc2c(c1)CCN2C(=O)C1CCCCC1` gave USP28 block 13, USP17 block 31*, USP8 block 8 and USP30 inh 30.
For O=C(Cc1ccccc1)Nc1ccc2[nH]ncc2c1 the results were USP28 block -27, USP17 block 27, USP8 block 61* and USP30 inh -174.
CC(C)c1nc2sc3c(SCC(=O)NC(c4ccccc4)c4ccccc4)ncnc3c2c2c1COC(C)(C)C2 was read as USP28 block 0, USP17 block -16, USP8 block 0 and USP30 inh 22.
Screening O=C(CN(C1CCCCC1)S(=O)(=O)c1ccccc1)Nc1cccc2ccccc12 returned USP28 block -4, USP17 block -10, USP8 block -20 and USP30 inh 1.
c1cncc(-c2cnc3sc(NCC4CCOCC4)nn23)c1 was read as USP28 block -6, USP17 block -2, USP8 block 0 and USP30 inh -1.
For O=C(CC1C(=O)N(Cc2cccnc2)c2nc3ccccc3n21)Nc1cccc2ccccc12 (stereo not given) the results were USP28 block 0, USP17 block 64*, USP8 block -37 and USP30 inh 22.
Screening CCCCC(=O)Nc1nnc(C2CC(=O)N(c3ccc(C)cc3)C2)s1 (stereo not given) returned USP28 block -4, USP17 block 12, USP8 block 52* and USP30 inh -1.
`CC(=O)O[C@H]1CC[C@]2(C)[C@H]3Cc4c(O)cc5c(c4O[C@]3(C)CC[C@H]2C1(C)C)CNC5=O` gave USP28 block 29, USP17 block 34*, USP8 block -7 and USP30 inh 0.
Screening Cn1c(C2CCN(C(=O)Nc3cccc(F)c3)C2)nc2cccnc21 (stereo not given) returned USP28 block 2, USP17 block 0, USP8 block 12 and USP30 inh -17.
`COc1ccc(C(=O)CSc2nnc3n(Cc4ccc(C)cc4)c(=O)c4ccccc4n23)cc1OC` gave USP28 block 16, USP17 block 25, USP8 block 5 and USP30 inh 45*.
COc1ccc2[nH]c3c(c2c1)CCN1C(=O)N(c2ccccc2C(=O)NCc2ccccc2)C(=O)[C@]31C was read as USP28 block 18, USP17 block 61*, USP8 block 2 and USP30 inh 22.
`O=c1c2c(-c3ccc(Cl)cc3)csc2ncn1Cc1ccco1` gave USP28 block 1, USP17 block 0, USP8 block -16 and USP30 inh -2.
For N#Cc1c(F)cccc1N1CCC(C2CCCCCN2C(=O)C2CC2)CC1 (stereo not given) the results were USP28 block 25, USP17 block 15, USP8 block 3 and USP30 inh 34*.
`CC(=O)c1sc(NC(=O)c2cccc(S(=O)(=O)Nc3ccccc3F)c2)nc1-c1ccccc1` gave USP28 block 10, USP17 block 32*, USP8 block 17 and USP30 inh 27.
For CC(C)Cc1cc(C(=O)N2CCOCC2c2ccn[nH]2)on1 (stereo not given) the results were USP28 block 3, USP17 block 0, USP8 block 2 and USP30 inh 4.
Screening Cc1cc(C)n(-c2ncc(NC(=O)c3ccc(Br)o3)cn2)n1 returned USP28 block 29, USP17 block 0, USP8 block -31 and USP30 inh -52.
`CC1CCC2C(C)(C)C(O)CCC2(C)C12Cc1c(cc3c(c1O)CN(CCCCC(=O)O)C3=O)O2` (stereo not given) gave USP28 block 12, USP17 block 49*, USP8 block -63 and USP30 inh -38.
Screening Cn1c(SCC(=O)Nc2ccc3c(c2)OCCO3)nnc1-c1ccncc1 returned USP28 block 39*, USP17 block 5, USP8 block 22 and USP30 inh 21.
For Cc1ccc(-n2nnc(C(=O)NC3CCCC3)c2N)cc1 the results were USP28 block 6, USP17 block 5, USP8 block 21 and USP30 inh 19.
Cc1ccc(COc2cc(C(=O)NCc3ccccc3)c3ccccc3n2)cc1 was read as USP28 block -8, USP17 block -20, USP8 block -26 and USP30 inh 1.
For COc1cccc(CNC(=O)C2Oc3ccccc3NC2=O)c1 (stereo not given) the results were USP28 block -2, USP17 block -1, USP8 block 1 and USP30 inh -10.
`COCCN(C(C)=O)c1nnc(C2CCCO2)s1` (stereo not given) gave USP28 block 7, USP17 block 11, USP8 block 11 and USP30 inh 16.
For COCCn1cc(NC(=O)Nc2ccccc2Cl)c2ccccc21 the results were USP28 block -4, USP17 block -10, USP8 block 7 and USP30 inh -24.
Screening Cc1cccc(NC(=O)c2ccn(COc3ccc(F)cc3F)n2)c1C returned USP28 block 51*, USP17 block 9, USP8 block 8 and USP30 inh 16.
`O=C(CN1CCCCC1)Nc1nc(-c2ccc3c(c2)CCN3C(=O)C2CC2)cs1` gave USP28 block 15, USP17 block 31*, USP8 block 12 and USP30 inh 14.
Screening COc1ccc(-c2nc(SCC(=O)Nc3ccc(C(C)=O)cc3)n[nH]2)cc1 returned USP28 block -1, USP17 block 54*, USP8 block 4 and USP30 inh -1.
`CCOC(=O)C1CCN(Cc2cc(=O)oc3cc(O)c(O)cc23)CC1` gave USP28 block 85*, USP17 block 85*, USP8 block 91* and USP30 inh 52*.
O=C(c1cc(-c2ccc(Cl)cc2)n[nH]1)N1CCN(C(=O)c2ccco2)CC1 was read as USP28 block 3, USP17 block 70*, USP8 block -4 and USP30 inh 10.

High-throughput results as filed in PubChem BioAssay.
